L3MBTL1 block: inhibitors of human L3MBTL1 | Potency, µM (highest dose often 57.1 µM), inactives show at the top dose activity, negative = inhibition, usual class: inhibitors | 230,000 tested, 0.66% active | AlphaScreen L3MBTL1–H3K9me1 peptide binding | AID 485360; further: on the % scale 0 is the no-effect control and ±100 the full control effect; nearly all actives have a fitted effect of over 60% in size
Target sequence (Q9Y468 whole entry, looked up): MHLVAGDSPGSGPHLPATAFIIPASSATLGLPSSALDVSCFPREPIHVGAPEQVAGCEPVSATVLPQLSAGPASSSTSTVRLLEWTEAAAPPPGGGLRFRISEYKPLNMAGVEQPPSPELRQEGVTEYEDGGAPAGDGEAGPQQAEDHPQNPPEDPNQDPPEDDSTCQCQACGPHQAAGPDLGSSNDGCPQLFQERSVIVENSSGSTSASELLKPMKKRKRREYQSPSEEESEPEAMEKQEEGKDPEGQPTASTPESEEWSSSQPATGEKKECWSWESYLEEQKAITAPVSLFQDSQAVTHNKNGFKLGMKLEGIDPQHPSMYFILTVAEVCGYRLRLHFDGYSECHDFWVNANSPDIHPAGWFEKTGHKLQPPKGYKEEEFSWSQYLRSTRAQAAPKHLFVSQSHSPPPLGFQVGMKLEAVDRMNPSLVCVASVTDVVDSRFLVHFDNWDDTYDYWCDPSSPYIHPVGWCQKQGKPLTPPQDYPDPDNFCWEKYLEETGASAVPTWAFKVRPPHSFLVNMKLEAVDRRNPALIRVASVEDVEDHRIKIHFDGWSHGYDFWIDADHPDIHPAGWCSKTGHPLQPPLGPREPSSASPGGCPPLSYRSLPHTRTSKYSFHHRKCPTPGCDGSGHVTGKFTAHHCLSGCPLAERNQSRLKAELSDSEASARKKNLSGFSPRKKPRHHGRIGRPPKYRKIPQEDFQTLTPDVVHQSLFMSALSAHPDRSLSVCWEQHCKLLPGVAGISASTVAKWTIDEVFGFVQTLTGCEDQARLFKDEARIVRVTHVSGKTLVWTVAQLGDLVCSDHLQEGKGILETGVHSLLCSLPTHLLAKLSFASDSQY
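AlphaScreen assay: L3MBTL1 (50 nM final) was preincubated 30 min at room temperature with biotinylated H3(1-15)K9me1 peptide (75 nM final), then 30 min with library compounds; streptavidin donor and nickel chelate acceptor beads (10 ug/mL final) added, 30 min dark.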
JMJD2A Tudor: blocks the human JMJD2A Tudor domain. O75164. AlphaScreen JMJD2A-Tudor / H3K4me3 peptide binding. Potency, µM (highest dose often 114 µM), inactives show at the highest dose activity change, negative = inhibition, most hits filed as inhibitors. 390,000 tested, 4.4% active; further: on the % scale 0 is the no-effect control and ±100 the full control effect; nearly all actives have a fitted effect of over 50% in size
HP1b chromo inh: blocks HP1-beta chromodomain binding to methylated histone tails | 390,000 tested, 0.56% active | AID 540317 | Potency, µM (doses to about 114 µM), inactives show at the highest dose activity change, negative = inhibition, usual class: inhibitors | P83916 | AlphaScreen HP1-beta / biotin-H3K9me3 peptide binding; further: nearly all actives have a fitted effect of over 70% in size
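Compound inhibition of the preformed complex between 50 nM HP1-beta and 50 nM biotinylated H3K9me3 peptide was read by AlphaScreen. Buffer was PBS pH 7.4 with 0.01% Tween-20. Incubations ran 30 min at room temperature, with 10 ug/mL donor/acceptor beads.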
BAZ2B inh: BAZ2B (human) inhibition; Q9UIF8; AlphaScreen BAZ2B-H3K14Ac peptide displacement; Potency, µM (highest dose often 114 µM), for inactives: at the top dose activity change, negative = inhibition, hits mostly inhibitors; 360,000 tested, 4.4% active; AID 504333; further: on the % scale 0 is the no-effect control and ±100 the full control effect; nearly all actives have a fitted effect of over 60% in size
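Multi-concentration screen (max 110 uM) measuring displacement of acetylated histone H3 peptide from BAZ2B by AlphaScreen, using 50 nM protein, 50 nM peptide and 10 ug/mL streptavidin donor plus Ni-chelate acceptor beads.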
G9a block: G9a (human) methyltransferase inhibition | G9a H3K9 monomethylation, AlphaScreen, 2 h | Potency, µM (highest dose often 102 µM), inactives show at the top dose activity, negative = inhibition, usual class: inhibitors | AID 504332 | 350,000 tested, 8.8% active; further: on the % scale 0 is the no-effect control and ±100 the full control effect; nearly all actives have a fitted effect of over 75% in size
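AlphaScreen read-out: biotin-H3K9 peptide (500 nM) methylation by 20 nM enzyme with 20 uM SAM, 2 h at room temperature after 15 min compound preincubation; anti-monomethyl H3K9 antibody plus donor/acceptor beads, 10 min dark.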
GLS inhibitor: glutaminase GLS (human) inhibition; O94925; GLS enzymatic activity, qHTS titration; Potency, µM (titrated, usually from 45.5 µM), for the others: top-dose activity change, negative = inhibition, actives largely listed as inhibitors; 410,000 tested, 0.21% active; AID 624170; further: on the % scale 0 is the no-effect control and ±100 the full control effect
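hKGA in 45 mM KH2PO4 pH 8.2, 0.02% Tween-20 with pin-transferred compounds; 1 mM L-glutamine (stock) plus glutamate oxidase/HRP/Amplex Red coupling added. Fluorescence read initially and after 30 min at RT.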
Starred values were filed as active, the others as inactive; ? = inconclusive; / = no result given; [ ] = dose if it differs, or a comment. An excerpt weighted towards active compounds, which were near 10% of everything screened. The call rests on the fitted dose curve; in most records, active means well fitted curve in the direction sought with a large enough effect; inconclusive means small, poorly fitted or top-dose-only effect, or another doubt; inactive means no such curve, though single readings can be large; an effect the other way counts as inactive or inconclusive. Potency means the concentration at half of the fitted maximal effect.

SMILES	L3MBTL1 block	JMJD2A Tudor	HP1b chromo inh	BAZ2B inh	G9a block	GLS inhibitor
CCOC(=O)c1cc2c(=O)n3ccccc3nc2n(C(C)C)c1=NC(=O)c1ccncc1	2%	?	-7%	0%	56µM*	-2%
O=C(CNc1ccc(Br)cc1)c1ccc(Br)s1	/	-16%	-11%	?	40µM*	-13%
COc1ccc(/C=C\c2onc(C)c2S(=O)(=O)N2CCC(C(=O)Nc3ccc(Cl)cc3)CC2)cc1	/	-16%	10%	/	-8%[59 µM]	-10%
O=C(Nc1cc(C(F)(F)F)ccc1N1CCOCC1)c1ccncc1	8%	-4%	35%	/	/	1%
O=[N+]([O-])c1ccc(N2CCN(c3ccccn3)CC2)c(Cl)c1	/	-32%	-36%	-39%	-73%	-1%
O=C(CNC(=O)c1ccccc1)NCC(=O)OCC(=O)c1ccc2ccccc2c1	/	-10%[57.1 µM]	17%[57 µM]	/	/	/
CC1(CC(=O)N/N=C/c2cc([N+](=O)[O-])c(O)cc2O)OCCO1	?	?	8.9µM*	50µM*	40µM*	0%
CCOC(=O)CC1Sc2ccccc2NC1=O (stereo unspecified)	17%	0%	36%	-5%	10µM*	-5%
C#CCOCCOCCOCCNc1nc(N2CCN(C(=O)[C@H](CCC(=O)O)n3cc(C(N)CC(C)C)nn3)CC2)nc(N2CCN(C(=O)[C@H](CCC(=O)O)n3cc(C(N)[C@H](C)CC)nn3)CC2)n1 (stereo partly specified)	8%	79µM*	27%	50µM*	-133%[59 µM]	-1%
O=C(Cc1ccccc1Cl)Nc1ccc(S(=O)(=O)Nc2nccs2)cc1	/	-19%	32%	-22%	-1%	-1%
O=C(N/N=C/c1ccc2c(c1)OCO2)c1cc(-c2ccncc2)nc2ccccc12	-5%	-3%	23%	-35%	9%[59 µM]	2%
CCOC(=O)CSc1nc(C)[nH]c1[N+](=O)[O-]	22%	-11%	55%	18%	/	1%
OC(COc1ccc(Cl)cc1)CN1CCC(Cc2ccccc2)CC1 (stereo unspecified)	/	-18%	54%	-18%	28µM*	1%
O=C1c2[nH]nc(-c3ccccc3O)c2C(c2cccc(OCc3ccccc3)c2)N1CCCO (stereo unspecified)	/	-17%	27%	-15%	-1%[59 µM]	1%
Cc1[nH]n(-c2ccccc2)c(=O)c1N=Nc1ccc(Cl)cc1	-21%[2.29 µM]	?	-14%	?	9%[0.501 µM]	-4%
O=C(Cn1cc(SCc2ccc(F)cc2)c2ccccc21)N1CCCCC1	/	3%	49%	-26%	-1%[59 µM]	-2%
COC(=O)CSc1nnc(COc2cccc3ccccc23)o1	5%	-1%	65%	-6%	16%	4%
Fc1ccc(-c2n[nH]c(=S)n2Cc2ccccc2)cc1	/	18µM*	6%	-1%	?	27%
COc1ccc(S(=O)(=O)NCCc2csc3nc(-c4ccc(Cl)cc4)nn23)cc1C	/	-2%	23%	?	1%[59 µM]	-7%
O=C(N/N=C/c1ccc(O)cc1O)c1ccc(CN2C(=O)c3cccc4cccc2c34)cc1	6%	4%	55%	-2%	79µM*	0%
O=C(CSc1nnc(Cn2c(=O)sc3ccccc32)n1-c1ccccc1)N1CCOCC1	-4%	5%	42%	9%	45µM*	3%
O=C(O)CSc1ncnc2c1sc1nc(-c3ccccc3)c3c(c12)CCC3	/	50µM*	-34%[57 µM]	50µM*	40µM*	?
CCc1ccc(-n2nc(C)c3c(C)cc(=O)n(CC(=O)NCc4ccc(C)cc4)c32)cc1	/	-22%	44%	0%	8%[59 µM]	-16%
COc1ccc(NC(=O)C2CCN(S(=O)(=O)c3cccc4nonc34)CC2)cc1	/	6%	27%	2%	45µM*	4%

Source: PubChem (National Center for Advancing Translational Sciences (NCATS))
